PubChem BioAssay (NCATS)
Records with an inconclusive call do not appear. The source made the active and inactive calls. Calls come from the whole dose curve; as a rule, active = well fitted curve in the direction sought with a large enough effect; inconclusive = small, poorly fitted or top-dose-only effect, or another doubt; inactive = no such curve, though single readings can be large; an effect the other way counts as inactive or inconclusive.

Assays:
CRL-7250 [1] = assay: Cytotoxic Profiling of Annotated Libraries Using Quantitative High-Throughput Screening (AID 1296008); settings: Five cell lines viability, CellTiter-Glo ATP luminescence, 48-72 h; max response: active compounds read low; note: nearly all actives have a fitted effect of over 60% in size
Summary of the method: (§1)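 Compounds were pin-transferred onto cells and incubated 48 or 72 hr at 37 degree Celsius, 95% humidity. CellTiter-Glo was added, plates sat 10 min at room temperature, then ATP-coupled luminescence was imaged as the viability read-out.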

HEK293 = assay: as above; settings: Five cell lines viability, CellTiter-Glo ATP luminescence, 48-72 h; max response: active compounds read low
Summary of the method: as §1

HaCat [2] = assay: as above; settings: Five cell lines viability, CellTiter-Glo ATP luminescence, 48-72 h; max response: active compounds read low
Summary of the method: as §1

KB-3-1 = assay: as above; settings: Five cell lines viability, CellTiter-Glo ATP luminescence, 48-72 h; max response: active compounds read low
Summary of the method: as §1

NIH3T3 [3] = assay: as above; settings: Five cell lines viability, CellTiter-Glo ATP luminescence, 48-72 h; max response: active compounds read low
Summary of the method: as §1

MCC-13 = assay: qHTS assay to identify novel small-molecules to repurpose for Merkel cell carcinoma treatment (AID 1296009); settings: MCC and control cell lines, CellTiter-Glo viability, 72 h; series mostly up to 46 µM; note: nearly all actives have a fitted effect of over 60% in size
Summary of the method: (§2)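 Luminescence from CellTiter-Glo, read 10 min after addition at room temperature, reported viability following a 72 hr, 37 degree celsius treatment with NPC or MIPE compounds in titration; values normalized to plate controls.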

MCC-26 = assay: as above; settings: MCC and control cell lines, CellTiter-Glo viability, 72 h; series mostly up to 46 µM
Summary of the method: as §2

MKL-1 = assay: as above; settings: MCC and control cell lines, CellTiter-Glo viability, 72 h; series mostly up to 46 µM
Summary of the method: as §2

MKL-2 = assay: as above; settings: MCC and control cell lines, CellTiter-Glo viability, 72 h; series mostly up to 46 µM
Summary of the method: as §2

UISO = assay: as above; settings: MCC and control cell lines, CellTiter-Glo viability, 72 h; series mostly up to 46 µM
Summary of the method: as §2

WaGa = assay: as above; settings: MCC and control cell lines, CellTiter-Glo viability, 72 h; series mostly up to 46 µM
Summary of the method: as §2

C33A = assay: Primary qHTS to identify gynecologic anti-cancer compounds using libraries of approved drugs and bioactive compounds (AID 1345084); settings: Gynecologic cancer cell panel viability, ATPlite luminescence, 48 h; series mostly up to 57.5 µM; note: nearly all actives have a fitted effect of over 55% in size
Summary of the method: (§3)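 Cells, 1,000 per well, plated 16 h, then exposed 48 h at 37 C to compounds. Viability by ATPlite luminescence after 15 min at room temperature.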

CAOV3 = assay: as above; settings: Gynecologic cancer cell panel viability, ATPlite luminescence, 48 h; series mostly up to 57.5 µM
Summary of the method: as §3

CASKI = assay: as above; settings: Gynecologic cancer cell panel viability, ATPlite luminescence, 48 h; series mostly up to 57.5 µM
Summary of the method: as §3

Es-2 = assay: as above; settings: Gynecologic cancer cell panel viability, ATPlite luminescence, 48 h; series mostly up to 57.5 µM
Summary of the method: as §3

HeLa = assay: as above; settings: Gynecologic cancer cell panel viability, ATPlite luminescence, 48 h; series mostly up to 57.5 µM
Summary of the method: as §3

HACAT [4] = assay: qHTS assay to identify novel small-molecules to repurpose for Merkel cell carcinoma treatment (AID 1296009); settings: MCC and control cell lines, CellTiter-Glo viability, 72 h; at 44.8 µM (top of the series) unless noted; note: nearly all actives have a fitted effect of over 60% in size
Summary of the method: as §2

CRL-7250 [5] = assay: as above; settings: MCC and control cell lines, CellTiter-Glo viability, 72 h; at 44.8 µM (top of the series) unless noted
Summary of the method: as §2

NIH3T3 [6] = assay: as above; settings: MCC and control cell lines, CellTiter-Glo viability, 72 h; at 44.8 µM (top of the series) unless noted
Summary of the method: as §2
% is set by controls: 0 for no effect and ±100 for the full control effect.

CN(C)CCc1c[nH]c2ccccc12
inactive: max response (CRL-7250 [1]) 2.04% | max response (HEK293) -13.9% | max response (HaCat [2]) 4.72% | max response (KB-3-1) -5.51% | max response (NIH3T3 [3]) 2.6% | Potency (MCC-13) | Potency (MCC-26) | Potency (MKL-1) | Potency (MKL-2) | Potency (UISO) | Potency (WaGa) | Potency (C33A) | Potency (CAOV3) | Potency (CASKI) | Potency (Es-2) | Potency (HeLa)

COc1cc(CC#N)cc(OC)c1OC
inactive: max response (CRL-7250 [1]) -2.26% | max response (HEK293) -3.74% | outcome (HaCat [2]) | max response (NIH3T3 [3]) -3.69% | outcome (HACAT [4]) | Potency (MCC-13) | Potency (MCC-26) | Potency (MKL-1) | Potency (MKL-2) | Potency (UISO) | Potency (WaGa) | Potency (C33A) | Potency (CAOV3) | Potency (CASKI) | Potency (Es-2) | Potency (HeLa)

O=C1CN2CCOC2(c2ccccc2Cl)c2cc(Cl)ccc2N1 (stereo not drawn)
inactive: outcome (CRL-7250 [1]) | max response (HEK293) -3.36% | max response (HaCat [2]) -2.33% | outcome (NIH3T3 [3]) | outcome (CRL-7250 [5]) | Potency (MCC-13) | Potency (MCC-26) | Potency (MKL-1) | Potency (MKL-2) | outcome (NIH3T3 [6]) | Potency (UISO) | Potency (WaGa) | Potency (C33A) | Potency (CAOV3) | Potency (CASKI) | Potency (Es-2) | Potency (HeLa)

CNC(C)Cc1ccccc1OC (stereo not drawn)
inactive: max response (CRL-7250 [1]) -10.9% | max response (HEK293) -10.8% | max response (HaCat [2]) -16.5% | max response (KB-3-1) 2.15% | max response (NIH3T3 [3]) -6.74% | Potency (MCC-13) | Potency (MCC-26) | Potency (MKL-1) | Potency (MKL-2) | Potency (UISO) | Potency (WaGa) | Potency (C33A) | Potency (CASKI) | Potency (Es-2) | Potency (HeLa)

COc1cc(N)c(Cl)cc1C(=O)NC1CN2CCC1CC2 (stereo not drawn)
inactive: max response (CRL-7250 [1]) -0.63% | max response (HEK293) -0.75% | max response (HaCat [2]) -3.99% | max response (KB-3-1) 8.72% | outcome (NIH3T3 [3]) | Potency (MCC-13) | Potency (MCC-26) | Potency (MKL-1) | Potency (MKL-2) | outcome (NIH3T3 [6]) | Potency (UISO) | Potency (WaGa) | Potency (C33A) | Potency (CASKI) | Potency (Es-2) | Potency (HeLa)

CNC(C)Cc1ccc2c(c1)OCO2 (stereo not drawn)
inactive: max response (CRL-7250 [1]) 4.98% | max response (HEK293) -3.37% | max response (HaCat [2]) -2.61% | max response (KB-3-1) -21.8% | max response (NIH3T3 [3]) 0.465% | Potency (MCC-13) | Potency (MKL-2) | Potency (C33A) | Potency (CAOV3) | Potency (CASKI) | Potency (Es-2) | Potency (HeLa)

C[N+](C)(C)CCOC(=O)C(O)(c1ccccc1)c1ccccc1
inactive: max response (CRL-7250 [1]) 1.11% | max response (HEK293) -0.686% | max response (HaCat [2]) 1.68% | max response (KB-3-1) -1.19% | max response (NIH3T3 [3]) 2.06% | Potency (MCC-13) | Potency (MCC-26) | Potency (MKL-1) | Potency (MKL-2) | Potency (UISO) | Potency (WaGa) | Potency (C33A) | Potency (CAOV3) | Potency (CASKI) | Potency (Es-2) | Potency (HeLa)
